Results taken from PubChem BioAssay AID687001 (Broad Institute, 2013).
Results with a measured potency or affinity are listed apart.

target: Protein S100-A4 (Homo sapiens) (UniProt P26447); experiment: S100A4-myosin IIA binding inhibitor potency, dose response, biochemical, fluorescence polarization, cherry-picked hits (AID 687001); conditions: FP, S100A4/TAMRA-myosin IIA peptide binding; series mostly up to 11 µM; activity change, negative = inhibition: at the top concentration;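 note: 0% = DMSO neutral control wells and -100% = TFP positive control wells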
Sequence (P26447 whole entry, looked up): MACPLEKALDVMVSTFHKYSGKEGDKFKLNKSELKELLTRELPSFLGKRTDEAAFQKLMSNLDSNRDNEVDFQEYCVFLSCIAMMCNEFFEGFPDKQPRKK

Activity change, negative = inhibition, inactive:
COc1cccc(NC(=O)N(C)C[C@@H]2OCc3ccccc3-c3c(n(C)c4ccccc34)C(=O)N([C@@H](C)CO)C[C@@H]2C)c1 3.35%, CCS(=O)(=O)Nc1ccc2c(c1)C(=O)N(C)C[C@@H](OC)[C@@H](C)CN(C(C)=O)[C@H](C)CO2 -0.437%, O=C(C[C@@H]1CC[C@H]2[C@@H](COC[C@@H](O)CN2CC2CCCCC2)O1)NCc1ccc(F)cc1 7.76%, COCCCNC(=O)c1ccc2sc([C@@H]3O[C@H](CO)[C@H](O)[C@H](O)[C@H]3O)nc2c1 -2.29%, Cc1c(C(=O)OCC(=O)N(C)CC(=O)Nc2ccc(F)cc2)oc2ccccc12 5.97%, O=C(OCC(=O)N1CCCC1=O)c1ccc(Cl)cc1[N+](=O)[O-] 0.43%, CCC(=O)Nc1ccc2c(c1)OC[C@H](C)N(Cc1ccccc1C(=O)O)C[C@H](C)[C@@H](OC)CN(C)C2=O -3.14%, O=S(=O)(c1ccc2c(c1)CCCN2)N1CCCC2CCCCC21 (centres undefined) 3.23%, CC1(C(=O)Nc2ccc3c(c2)OCO3)CCN1C(=O)Cc1cccc2ccccc12 (centres undefined) -2.86%, Cc1ccc(CN2C(=O)CSc3ccc(C(=O)NC4CC4)cc32)cc1 -4.95%, Cc1cc(=O)oc2c3c(cc(OCC(=O)NCC(=O)N[C@H](C(=O)O)C(C)C)c12)OC(C)(C)CC3 -1.84%, CC(=O)N1[C@H](C(=O)N[C@H](C)c2ccccc2)[C@@H](CO)[C@@H]2Cn3c(cccc3=O)[C@@H]21 -1.68%, CCCN1[C@H](C(=O)N2CCCCC2)[C@@H](CO)[C@@H]2Cn3c(ccc(-c4ccccc4F)c3=O)[C@@H]21 0.141%, COc1cccc(CC(NC(C)=O)C(=O)NC2CCN(S(=O)(=O)c3ccc(NC(C)=O)cc3)CC2)c1OC (centres undefined) -4.43%, COc1ccc(S(=O)(=O)N(C)C[C@@H]2OCCCC[C@@H](C)Oc3ccc(NC(=O)Nc4ccc(C(F)(F)F)cc4)cc3C(=O)N([C@H](C)CO)C[C@@H]2C)cc1 3.23% [at 10 µM], C[C@@H]1CN([C@H](C)CO)C(=O)c2ccccc2-c2ccccc2CO[C@H]1CN(C)C(=O)Oc1ccccc1 -2.82%, CC(NC(=O)c1ccc(N2CCCC2)c([N+](=O)[O-])c1)c1ccc(S(N)(=O)=O)cc1 (centres undefined) -3.17%, Cc1nn(-c2ccccc2)c(N)c1N=O 1.54%, COc1ccc(CN2C[C@H](O)COC[C@@H]3O[C@@H](CC(=O)N(C)C)CC[C@H]32)cc1 3.69%, CC(OCCN(C)C)C(=O)C12CC3CC(CC(C3)C1)C2 (centres undefined) -2.31%, NC(=O)c1ccsc1NC(=O)c1ccco1 16.3%, COc1ccccc1NC(=O)N1CCCCN2[C@H](C1)[C@@H](c1ccc(C#CC3CC3)cc1)[C@@H]2CO 40.1%, C=C1CCN([C@@H](Cc2ccccc2)C(=O)NC2CCN(Cc3ccccc3)CC2)S(=O)(=O)c2ccccc21 -0.361%, COc1ccc(-c2coc(CCC(=O)N3CCN(c4cc(C)ccc4C)CC3)n2)cc1 10.4%, C[C@@H]1CN([C@H](C)CO)C(=O)c2cc(C#Cc3ccccc3)cnc2O[C@@H]1CN(C)C(=O)c1ccccc1F 1.29%, Cc1[nH]c(C)c(S(=O)(=O)N2CCN(c3ccccc3F)CC2)c1C(=O)N1CCCCC1 -2.64%, Cc1cc2cc(CNC(=O)c3ccc(S(=O)(=O)N4CCCC4)cc3)ccc2n1C 4.75%, COCCOC(=O)c1nccnc1C(=O)Nc1ccc(S(=O)(=O)N2CCOCC2)cc1 -5.51%, CN1CCCCN2[C@@H](CO)[C@@H](c3ccc(C#CC4(O)CCCC4)cc3)[C@@H]2C1 16.3%, CC(=O)Nc1ccc(S(=O)(=O)c2ccc([N+](=O)[O-])cc2)cc1 -4.99%, C[C@H](CO)N1C[C@H](C)[C@H](CN(C)Cc2ccccc2)Oc2ccc(NS(=O)(=O)c3ccccc3)cc2CC1=O 3.85%, CN(C)CC/C=C1/c2ccccc2COc2ccc(CC(=O)O)cc21 -4.99%, COc1ccc(N2CCN(C(=O)[C@H](C)N3C(=O)C4CC=CCC4C3=O)CC2)cc1 (some centres undefined) 0.726%, COc1ccc(S(=O)(=O)NCC2CCCN(Cc3cccc(C(C)=O)c3)C2)cc1 (centres undefined) 10.8%, CCNC(=O)[C@H]1[C@H](CO)[C@H]2Cn3c(ccc(-c4ccc(F)cc4)c3=O)[C@@H]1N2C 0.752%, COc1cccc(NC(=O)N[C@@H]2C=C[C@@H](CC(=O)N3CCN(C)CC3)O[C@@H]2CO)c1 -4.96%, COc1cccc(NC(=O)N[C@@H]2C=C[C@@H](CC(=O)NCc3ccncn3)O[C@@H]2CO)c1 0.495%, Cc1ccc(S(=O)(=O)N(C)C[C@@H]2Oc3c(NC(=O)C4CCCCC4)cccc3C(=O)N([C@H](C)CO)C[C@@H]2C)cc1 7.16%, CCCCN(CC(=O)NC1CCCC1)C(=O)C(=O)Nc1ccc2c(c1)OCCO2 2.24%
